Results from PubChem BioAssay (NCI).
“And” between values parts separate entries of the source, which are not always exact repeats. Identical values can stand only once. The panel holds about 79,000 compounds, 15% with a hit somewhere; the sample as a whole holds those more often. A structure can be active in one record and inactive in another. The source made the active and inactive calls. Cut-off read from the data, not from the text of the source: active = growth inhibition above about 70%; inactive = the rest.

Test: NCI Yeast Anticancer Drug Screen. Data for the mlh1 rad18 strain (AID 175)
Settings: S. cerevisiae mlh1 rad18 strain growth inhibition, stronger effect = higher value
Protocol: Growth inhibition of yeast strains with defined genetic alterations is measured as a screen for potential anti-cancer activity. Selected strains with alterations in DNA damage repair or cell cycle control were exposed to compounds and growth inhibition was measured relative to vehicle treated controls. The strain used in this assay is mlh1 rad18

[1] = at 5.0 µM (retest, dose inferred, filed as 0.5)
[2] = at 50.0 µM (retest, dose inferred, filed as 5.0)

Compound | growth inhibition [1] | growth inhibition [2] | growth inhibition (at 50.0 µM)
OC1CCC(O)CC1 (configuration not stated) | 0% (inactive) | 10% (inactive) | 67.3% (inactive) and 22% (inactive)
COc1cc(O)c2c(c1)C(=O)c1cc3c(c(O)c1C2=O)C(OC1OC(C)C(OC)C(O)C1OC)C(OC)C(C)(O)C3=O (configuration not stated) | 29% (inactive) | 96% (active) | 99.2% (active) and 90.9% (active)
CCCCCCCCC(Sc1n[nH]c(=O)[nH]c1=O)C(=O)OCC (configuration not stated) | 3% (inactive) | 48% (inactive) | 89.5% (active)
N=C1N(c2ccccc2)C(=S)C(=Nc2ccccc2)N1c1ccccc1 | -6% (inactive) | 99% (active) | 87.2% (active)
COc1ccc(/C=C/NC=O)cc1 | -3% (inactive) | -2% (inactive) | 28.9% (inactive)
ClCCCN(CCCCl)c1ccc(C=Nc2cccc(Cl)c2)cc1 | 17% (inactive) | 89% (active) | 78.5% (active)
CC(C)(C)CC(C)(C)c1ccc(OCCO)cc1 | -5% (inactive) | 99% (active) | -27.9% (inactive) and 99.5% (active)
O=C(/C=C/c1ccccn1)c1ccccc1 | -1% (inactive) | 29% (inactive) | 80.7% (active) and 21.1% (inactive)
Nc1cc2ccccc2c2c1ccc1ccccc12 | -125% (inactive) and 3% (inactive) | -40% (inactive) and 96% (active) | 96.4% (active) and 90.7% (active)
CCOC(=O)c1c[nH]c2cc(C(F)(F)F)ccc2c1=O | 56% (inactive) | 99% (active) | 1.5% (inactive)
O=C(NNc1ccnc2cc(Cl)ccc12)/C(=C/c1ccc2c(c1)OCO2)NC(=O)c1ccccc1 | -2% (inactive) | 71% (active) | 93.1% (active)
O=C1CCC(c2ccccc2)(C2(c3ccccc3)CCC(=O)O2)O1 (configuration not stated) | 4% (inactive) | 47% (inactive) | -0.2% (inactive) and 63.1% (inactive)
O=C1C=CC(=O)N1c1ccc(N=Nc2ccccc2)cc1 | 98% (active) | 99% (active) | 85.5% (active) and 5.9% (inactive)
O=NC1C(Br)C2CC1C1C(Cl)C(Cl)CC21 (configuration not stated) | 25% (inactive) | 66% (inactive) | 49.2% (inactive)
